Several values for one entry are separate records, joined by “and”; a condition that tells them apart may be missing. Equal entries are not always repeated. Records with an inconclusive call do not appear. The source holds several records for some structures; these can differ, active in one and inactive in another. Activity calls are given as the source filed them. The calls were made as follows, unless noted: active = hit-call score of the fitted dose curve at least 0.9, where 1 is the maximum; inconclusive = response in the unintended direction; inactive = score below 0.9.

Read-out in experiment [1]: sulfotransferase 2A1 (SULT2A1), SULT2A1 (gene 6822)
Put plainly: LTEA_HepaRG_SULT2A1: Life Technologies and Expression Analysis (LTEA) Assay for sulfotransferase 2A1 (SULT2A1) using HepaRG (AID 2283531; active = hit-call score of the fitted dose curve at least 0.9, where 1 is the maximum; inactive = score below 0.9). The conditions noted are these: mRNA level, 48 h; actives raise or lower the signal. The essentials: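 Gene-expression endpoint in a human liver cell line: SULT2A1 mRNA change after 48 h chemical treatment, curves fitted in both directions relative to 0.5% DMSO vehicle. Concentrations spanned eight half-log steps from 100 uM.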

Read-out in experiment [2]: Transforming Growth Factor (TGFA), TGFA (gene 7039)
Put plainly: LTEA_HepaRG_TGFA: Life Technologies and Expression Analysis (LTEA) Assay for Transforming Growth Factor (TGFA) using HepaRG (AID 2283532; active = hit-call score of the fitted dose curve at least 0.9, where 1 is the maximum; inactive = score below 0.9). The conditions noted are these: mRNA level, 48 h; actives raise or lower the signal. The essentials: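 HepaRG (human liver line), 48 h exposure, 8 conc. half-log down from 100 uM, 0.5% DMSO vehicle, duplicates; serum-free induction medium. TGFA mRNA by TaqMan qRT-PCR, ACTB/GAPDH/POLR2A normalization; gain/loss fit vs DMSO.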

Read-out in the next experiment: TIMP1, TIMP1 (gene 7076)
Put plainly: LTEA_HepaRG_TIMP1: Life Technologies and Expression Analysis (LTEA) Assay for TIMP1 using HepaRG (AID 2283534; active = hit-call score of the fitted dose curve at least 0.9, where 1 is the maximum; inactive = score below 0.9;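 also: TaqMan qRT-PCR signal normalized to ACTB GAPDH and POLR2A housekeeping genes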). The conditions noted are these: mRNA level, 48 h; actives raise or lower the signal. A digest of the protocol:
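TIMP1 induction or repression in HepaRG cells after 48 h chemical exposure (eight concentrations, highest 100 uM), assessed by normalized qRT-PCR with bidirectional fitting to DMSO controls.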

Read-out in experiment [3]: Tumor necrosis factor receptor 1 (TNFRSF1A), TNFRSF1A (gene 7132)
Put plainly: LTEA_HepaRG_TNFRSF1A: Life Technologies and Expression Analysis (LTEA) Assay for Tumor necrosis factor receptor 1 (TNFRSF1A) using HepaRG (AID 2283535; active = hit-call score of the fitted dose curve at least 0.9, where 1 is the maximum; inactive = score below 0.9). The conditions noted are these: mRNA level, 48 h; actives raise or lower the signal. A digest of the protocol: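 Assay uses 48 h chemical treatment of differentiated HepaRG monolayers, tested in duplicate at eight concentrations from 100 uM downward in 0.5% DMSO. mRNA is normalized to ACTB, GAPDH and POLR2A, with induction or suppression fitted relative to vehicle.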

Read-out in experiment [4]: Thyroid Hormone Responsive (THRSP), THRSP (gene 7069)
Put plainly: LTEA_HepaRG_THRSP: Life Technologies and Expression Analysis (LTEA) Assay for Thyroid Hormone Responsive (THRSP) using HepaRG (AID 2283536; active = hit-call score of the fitted dose curve at least 0.9, where 1 is the maximum; inactive = score below 0.9). The conditions noted are these: mRNA level, 48 h; actives raise or lower the signal. The essentials:
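mRNA induction or loss relative to 0.5% DMSO vehicle was fitted bidirectionally across an eight-point curve whose highest exposure was 100 uM. Human HepaRG liver cells received chemicals in duplicate over 48 h before RNA extraction.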

Read-out in experiment [5]: Cellular tumor antigen p53 (Homo sapiens) (UniProt P04637)
Put plainly: LTEA_HepaRG_TP53: Life Technologies and Expression Analysis (LTEA) Assay for Tumor Protein P53 (TP53) using HepaRG (AID 2283537; active = hit-call score of the fitted dose curve at least 0.9, where 1 is the maximum; inactive = score below 0.9). The conditions noted are these: mRNA level, 48 h; actives raise or lower the signal. The essentials:
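Read-out is TP53 transcript level by microfluidic qRT-PCR, normalised to three housekeeping genes and fitted bidirectionally against DMSO. Human HepaRG cells received compounds for 48 h, highest concentration 100 uM.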

Read-out in experiment [6]: UDP glucuronosyltransferase (UGT1A1), UGT1A1 (gene 54658)
Put plainly: LTEA_HepaRG_UGT1A1: Life Technologies and Expression Analysis (LTEA) Assay for UDP glucuronosyltransferase (UGT1A1) using HepaRG (AID 2283538; active = hit-call score of the fitted dose curve at least 0.9, where 1 is the maximum; inactive = score below 0.9). Conditions: mRNA level, 48 h; actives raise or lower the signal. A digest of the protocol: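 Readout is UGT1A1 transcript level by qRT-PCR, normalized to three housekeeping genes, after 48 h chemical treatment of HepaRG cells. Concentrations ran from 100 uM down in half-log steps with 0.5% DMSO, and gain or loss relative to DMSO was fitted.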

Read-out in experiment [7]: UDP glucuronosyltransferase (UGT1A6), UGT1A6 (gene 54578)
Put plainly: LTEA_HepaRG_UGT1A6: Life Technologies and Expression Analysis (LTEA) Assay for UDP glucuronosyltransferase (UGT1A6) using HepaRG (AID 2283539; active = hit-call score of the fitted dose curve at least 0.9, where 1 is the maximum; inactive = score below 0.9). Conditions: mRNA level, 48 h; actives raise or lower the signal. The essentials:
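Measures mRNA change in HepaRG hepatic cells exposed 48 h to chemicals (eight-point, maximum 100 uM, 0.5% DMSO vehicle) in serum-free induction medium. Expression normalized to endogenous controls; DMSO served as negative control and baseline.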

Read-out in experiment [8]: X-box binding protein 1 (XBP1), XBP1 (gene 7494)
Put plainly: LTEA_HepaRG_XBP1: Life Technologies and Expression Analysis (LTEA) Assay for X-box binding protein 1 (XBP1) using HepaRG (AID 2283540; active = hit-call score of the fitted dose curve at least 0.9, where 1 is the maximum; inactive = score below 0.9). The conditions noted are these: mRNA level, 48 h; actives raise or lower the signal. A digest of the protocol: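 Eight concentrations (half-log, highest 100 uM, 0.5% DMSO) tested in duplicate on HepaRG cells over 48 h in serum-free induction medium; qRT-PCR of XBP1 normalised to ACTB, GAPDH, POLR2A.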

Experiment [9] is described as follows: ATG_XTT_Cytotoxicity: Cytotoxicity Assessment in the Attagene TRANS-FACTORIAL HepG2 Assay (AID 2283584). A digest of the protocol:
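24 h chemical exposure of reporter-transfected HepG2; XTT signal loss vs DMSO indicates cytotoxicity.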

Experiment [10] in a line: TOX21_p53_BLA_p2_viability: Viability Assessment in the Tox21 HCT-116 p53 Agonism Beta-lactamase Assay, Phase 2 (AID 2283591).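 Also: compound exposure lasted 16 h at 37 °C; actives lower the ATP signal meaning cytotoxicity.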 A digest of the protocol:
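Cytotoxicity readout: CellTiter-Glo ATP luminescence, 30 min at room temperature, after the beta-lactamase read. Cells were HCT116 exposed 16 h at 37C to compounds pin-transferred at 217-fold dilution from DMSO stocks.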

Experiment [11] in a line: TOX21_p53_BLA_p3_viability: Viability Assessment in the Tox21 HCT-116 p53 Agonism Beta-lactamase Assay, Phase 3 (AID 2283593).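 Also: cells exposed to compound for 16 h before reading.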 The essentials: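 Cellular ATP was quantified by CellTiter-Glo luminescence, read after 30 min at room temperature. Beforehand, HCT116 cells (4000/well) received compound 5 h post-seeding, 217-fold diluted from DMSO, then incubated 16 h at 37C.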

Experiment [12] is described as follows: TOX21_p53_BLA_p4_viability: Viability Assessment in the Tox21 HCT-116 p53 Agonism Beta-lactamase Assay, Phase 4 (AID 2283597).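 Also: hits lower the luminescence signal meaning cytotoxicity.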 The essentials:
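Luminescent ATP readout (CellTiter-Glo, 30 min, room temperature) in the same wells as the p53 bla ratio. HCT116 cells were treated for 16 h at 37C with DMSO-dissolved compounds.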

Experiment [13] in a line: TOX21_p53_BLA_p5_viability: Viability Assessment in the Tox21 HCT-116 p53 Agonism Beta-lactamase Assay, Phase 5 (AID 2283600). The essentials:
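Seeded cells (4000/well) settle 5 h before compound addition. Plates then incubate 16 h at 37C, receive FRET substrate for 2 h, and finally CellTiter-Glo, with luminescence measured after a 30 min room-temperature incubation.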

Read-out in experiment [14]: Transforming Growth Factor (TGFB1), TGFB1 (gene 7040)
Put plainly: LTEA_HepaRG_TGFB1: Life Technologies and Expression Analysis (LTEA) Assay for Transforming Growth Factor (TGFB1) Transporter using HepaRG (AID 2283533; active = hit-call score of the fitted dose curve at least 0.9, where 1 is the maximum; inactive = score below 0.9). Conditions: mRNA level, 48 h; actives raise or lower the signal. The essentials: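 Eight-point concentration-response (max 100 uM, half-log) in HepaRG under serum-free induction conditions, 48 h. TGFB1 mRNA by qRT-PCR, housekeeping-normalized.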

A short description of experiment [15]: LTEA_HepaRG_LDH_cytotoxicity: Cytotoxicity Assessment in the Life Technologies and Expression Analysis (LTEA) Assay (AID 2283563).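 As to AC50: LDH activity released into spent culture medium as a marker of cell death.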 The essentials: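 Spent-medium LDH after 48 h chemical exposure of HepaRG cells in serum-free induction medium; eight concentrations, half-log dilutions from 100 uM, duplicate wells, fitted upward relative to 0.5% DMSO.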
Experiment [16] has as its target Cellular tumor antigen p53 (Homo sapiens) (UniProt P04637). Put plainly: TOX21_p53_BLA_p2_ratio: Tox21 HCT-116 p53 Agonism Beta-lactamase Assay, Ratio, Phase 2 (AID 2283592). A digest of the protocol: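 Human colon HCT116 cells with an inducible p53 beta-lactamase reporter are exposed to test chemicals for 16 h at 37C. Reporter induction is read as the 460/530 nm emission ratio after CCF4-AM loading, normalized to DMSO.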

Experiment [17] has the same target. Put plainly: TOX21_p53_BLA_p3_ratio: Tox21 HCT-116 p53 Agonism Beta-lactamase Assay, Ratio, Phase 3 (AID 2283596). The essentials: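 HCT116 p53-bla cells (4000/well) given compound in DMSO (217-fold dilution) after 5 h, incubated 16 h at 37C. CCF4-AM substrate 2 h at room temperature; 460/530 nm emission ratio, gain fitted against DMSO.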
Experiment [18] shares this target. Put plainly: TOX21_p53_BLA_p5_ratio: Tox21 HCT-116 p53 Agonism Beta-lactamase Assay, Ratio, Phase 5 (AID 2283599). The essentials:
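Beta-lactamase reporter ratio (blue 460 nm over green 530 nm, 405 nm excitation) after 2 h CCF4-AM loading, in HCT-116 cells exposed 16 h at 37 C to compounds pinned at 217-fold dilution. Increases relative to DMSO baseline scored.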

Experiment [19] shares this target. Put plainly: TOX21_p53_BLA_p4_ratio: Tox21 HCT-116 p53 Agonism Beta-lactamase Assay, Ratio, Phase 4 (AID 2283601). The essentials:
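Signal is the blue/green (460nm/530nm) ratio of cleaved versus uncleaved CCF4-AM substrate, read after 2 h substrate loading. Cells were HCT116 carrying the p53-responsive beta-lactamase reporter, dosed 16 h at 37C, 5% CO2; CellTiter-Glo measured in parallel.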

Chain of Cellular tumor antigen p53 (Homo sapiens) (P04637 whole entry, looked up): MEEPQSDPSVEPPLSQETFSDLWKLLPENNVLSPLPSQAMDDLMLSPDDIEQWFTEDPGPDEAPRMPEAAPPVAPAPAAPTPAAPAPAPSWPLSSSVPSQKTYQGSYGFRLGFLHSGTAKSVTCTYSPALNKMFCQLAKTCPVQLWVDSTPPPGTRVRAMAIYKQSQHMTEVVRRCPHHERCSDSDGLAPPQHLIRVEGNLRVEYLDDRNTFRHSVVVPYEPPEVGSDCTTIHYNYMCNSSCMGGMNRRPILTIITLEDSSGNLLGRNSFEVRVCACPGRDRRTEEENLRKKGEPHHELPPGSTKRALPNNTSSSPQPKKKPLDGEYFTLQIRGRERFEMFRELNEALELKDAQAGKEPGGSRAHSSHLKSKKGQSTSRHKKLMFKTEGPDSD

As to `[Cl-].[Cl-].[Hg+2]`, the outcome was “inactive” in [1]; “inactive” in [2]; “inactive” with TIMP1, TIMP1 (gene 7076); “inactive” in experiment [3]; “inactive” in [5]; “inactive” in [6]. Moreover, the molecule was called inactive in experiment [7], in experiment [8], in experiment [9] and in [11]. For the same molecule, the concentration at half-maximal activity (AC50) (usually the concentration giving half of the maximal activity seen) is 21.8 µM (active) in experiment [4]; 34.8 µM (active) and 7.78 µM (active) and 16.4 µM (active) in experiment [10]; 68.5 µM (active) and 26.1 µM (active) in [11]; 32.1 µM (active) and 9.76 µM (active) and 12 µM (active) in experiment [12]; 85.2 µM (active) and 19 µM (active) and 18.5 µM (active) in experiment [13].
In the case of `CS(=O)(=O)NC(=O)c1cc(Oc2ccc(C(F)(F)F)cc2Cl)ccc1[N+](=O)[O-]`, the outcome is “inactive” in [1]; “inactive” in [2]; “inactive” in [14]; “inactive” with TIMP1, TIMP1 (gene 7076); “inactive” in [3]; “inactive” in experiment [4]. Moreover, the molecule was called inactive in experiment [5], in [8], in experiment [15], in [9], in [10] and in experiment [16]. Moreover, the molecule was classed as inactive in [11], in experiment [17] and in [13]. Also, the concentration at half-maximal activity (AC50) in experiment [6] is 3.32 µM (active).
As to `O=[N+]([O-])c1ccc(Oc2ccc(Cl)cc2Cl)cc1`, the outcome in experiment [1] was “inactive”; in experiment [2], “inactive”; in experiment [14] it was “inactive”; with TIMP1, TIMP1 (gene 7076), “inactive”; in [3], “inactive”; in [4], “inactive”. Also, the call in [5], in experiment [7], in experiment [8], in [9], in experiment [10] and in experiment [16] was inactive. In addition, the outcome in experiment [11], in experiment [17], in [12], in experiment [18], in experiment [13] and in experiment [19] was inactive. The AC50 in experiment [15] was 73.8 µM (active).

The record behind these values is PubChem BioAssay (EPA / NIEHS).
